High-throughput results: PubChem, National Center for Advancing Translational Sciences (NCATS)
ALDH1A1 block – blocks purified human ALDH1A1 activity; Purified ALDH1A1, NADH fluorescence, propionaldehyde substrate; Potency, µM (top dose mostly 75.3 µM), inactives show top-dose activity, negative = inhibition, usual class: inhibitors; 7.3% of 220,000 active; active = well fitted inhibition curve with a large enough effect, not every such curve was filed as active; inconclusive = small, poorly fitted or top-dose-only effect, or another doubt; inactive = no such curve, though single readings can be large or run the other way;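 also: potency is read from the fitted curve at half-maximal effect; plate controls were no enzyme wells and a reference inhibitor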
IMPase cell inh – membrane-permeable compound that blocks inositol monophosphatase | P97697 | CHO-M1 cells, IP1 accumulation, HTRF TR-FRET ratio | inhibition (IP1 accumulation), % at 46.1 µM | 120,000 tested, under 10 active; active = well fitted curve in the direction sought with a large enough effect in the signal ratio, not every such curve was filed as active; inconclusive = small, poorly fitted or top-dose-only effect, or a change in a side signal; inactive = no such curve, though single readings can be large or run the other way; the % refers to the signal ratio;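 also: cells stimulated with carbachol in lithium chloride buffer; plate controls were DMSO basal wells for no effect and reference inhibitor wells for full effect; higher means more IMPase inhibition seen as more IP1 and lower FRET ratio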
Target sequence (P97697 whole entry, looked up): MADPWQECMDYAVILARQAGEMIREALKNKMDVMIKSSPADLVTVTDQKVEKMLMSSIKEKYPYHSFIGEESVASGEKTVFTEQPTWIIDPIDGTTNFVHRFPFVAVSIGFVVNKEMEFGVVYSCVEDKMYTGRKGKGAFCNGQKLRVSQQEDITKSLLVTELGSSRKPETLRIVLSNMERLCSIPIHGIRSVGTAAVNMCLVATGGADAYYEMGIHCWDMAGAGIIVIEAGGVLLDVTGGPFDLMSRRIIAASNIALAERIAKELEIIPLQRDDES
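Seeded CHO-M1 cells were dosed with compound at up to 46 uM, stimulated with carbachol for 30 min, then lysed in IP-One detection reagents. Higher IP1 lowers the TR-FRET signal.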
HPGD inh – inhibitors of human 15-hydroxyprostaglandin dehydrogenase (HPGD); Potency, µM, for the others: top-dose activity change, negative = inhibition, actives largely listed as inhibitors; P15428; AID 894; purified HPGD, NADH fluorescence kinetic, PGE2 substrate; 4.3% of 150,000 active; active = well fitted inhibition curve with a large enough effect, not every such curve was filed as active; inconclusive = small, poorly fitted or top-dose-only effect, or another doubt; inactive = no such curve, though single readings can be large or run the other way; also: potency is read from the fitted curve at half-maximal effect; % is scaled to controls: 0 for no effect and ±100 for the full control effect
Target sequence (P15428 whole entry, looked up): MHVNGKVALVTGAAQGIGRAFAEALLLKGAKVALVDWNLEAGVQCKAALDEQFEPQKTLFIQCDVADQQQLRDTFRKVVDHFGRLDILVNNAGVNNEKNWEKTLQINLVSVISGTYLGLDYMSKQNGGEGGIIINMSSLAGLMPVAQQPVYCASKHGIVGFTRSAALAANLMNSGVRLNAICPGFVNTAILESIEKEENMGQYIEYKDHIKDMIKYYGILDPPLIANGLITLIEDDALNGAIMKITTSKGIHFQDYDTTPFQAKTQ
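20 nM HPGD preincubated 15 min at room temperature with compound in 50 mM Tris-HCl pH 8, 0.01% Tween 20. Started with 1 mM NAD+ and 30 uM prostaglandin E2; NADH fluorescence (360/450 nm) read 5 times over 30-s intervals, last minus first.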
HTT aggregate – reduces HttQ103-GFP aggregates in PC12 cells | 1.1% of 220,000 active | PC12 HttQ103-GFP aggregates, Acumen cytometry, 40 h | AID 1688 | Potency, µM (top dose mostly 46.1 µM), inactives show top-dose activity change, negative = inhibition, actives largely listed as inhibitors; also: potency is read from the fitted curve at half-maximal effect; % is scaled to controls: 0 for no effect and ±100 for the full control effect; nearly all actives have a fitted effect of over 60% in size
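Inducible Q103 Huntingtin exon 1–GFP PC12 line, 1500 cells/well in phenol red free DMEM with 5% equine and 5% calf serum. Tebufenozide 100 nM induced expression; compounds titrated; aggregates quantified by cytometry.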
HTT ATP protect – cytoprotection in Huntington HTT-Q103 PC12 cell model. PC12 HTT-Q103 induced, cytoprotection, ATP luminescence, 40 h. Potency, µM (series often up to 56.4 µM), for the others: cytoprotection (ATP increase), usual class: activators. 0.14% of 230,000 active. AID 1471; also: potency is read from the fitted curve at half-maximal effect; % of control where 0% means no effect; nearly all actives have a fitted effect of over 45% in size
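Stable PC12 Q103-GFP cells in serum-supplemented, phenol red-free DMEM; induction by tebufenozide at 100 nM final; compound dose series; cell viability quantified luminescently from ATP.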
IMPase Li cell – cell-permeable IMPase inhibitors with lithium potentiation. 0.35% of 210,000 active. CHO-M1 cells, IP1 TR-FRET (IP-One), carbachol + lithium. AID 1457. Potency, µM (top dose mostly 59.4 µM), for inactives: top-dose activity, negative = IMPase inhibition, usual class: inhibitors;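 also: IP1 builds up when IMPase is blocked and the TR-FRET signal falls; potency is read from the fitted curve at half-maximal effect; plate controls were basal vehicle for no effect and high inhibitor control for full effect; nearly all actives have a fitted effect of over 50% in size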
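CHO-M1, 2000 cells/well, 16–30 h culture; cpd + low Li+, 30 min 37C; lysis with d2-IP1/Eu-anti-IP1 Ab, 10 min RT; TR-FRET 665/620 ratio and 620 channel; AC50 via Hill.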
Numbers without * were called inactive; ? = inconclusive; / = no result shown; [ ] = remark or other dose. Most compounds without a hit are left out; they make up all but 9.4% or so of the library. Unless noted, calls follow the shape of the dose curve; as a rule, active = well fitted curve in the direction sought with a large enough effect; inconclusive = small, poorly fitted or top-dose-only effect, or another doubt; inactive = no such curve, though single readings can be large; an effect the other way counts as inactive or inconclusive.

SMILES | ALDH1A1 block | IMPase cell inh | HPGD inh | HTT aggregate | HTT ATP protect | IMPase Li cell
C/C(CC(=O)NCc1ccco1)=N\NC(=O)COc1ccc(C)cc1 | -10% | 2 | 2% | 29% | 22%[10 µM] | -2%
CC(=O)NCCNc1nc(-c2ccc(C(=O)N(C)C)cc2)nc2ccccc12 | 17% | / | / | / | -38% | -10%
CCOc1ccc(-c2[nH]nc3c2C(c2ccc(O)cc2)C(C#N)=C(N)O3)cc1 (centres undefined) | 18µM* | 4 | -29% | -20% | -15% | 51%[38.3 µM]
COC(=O)[C@@]1(Cc2ccc(F)cc2)[C@H]2c3cc(C(=O)N4CCCC4)n(Cc4ccccn4)c3C[C@H]2CN1C(=O)c1ccccc1 | 7% | / | -8% | / | 26% | 11%
CCC1C(C#N)=C(SCC(N)=O)NC2=C1C(=O)CC(C)(C)C2 (centres undefined) | / | / | / | -5%[9.22 µM] | -11%[10 µM] | /
Cc1ccc(NC(=O)CN2C(=O)CNC2=O)cc1 | / | / | / | -11%[9.22 µM] | 15%[10 µM] | /
COc1ccccc1C(=O)Nc1cc2c(cc1N1CCCCC1)n(C)c(=O)n2C | / | -1 | / | / | / | /
CC1=C(C(=O)Nc2ccccc2)C(CC(C)C)n2nc(SCc3ccccc3C)nc2N1 (centres undefined) | / | 0 | / | / | / | /
Cc1ccccc1/C(N)=N/OC(=O)N1c2ccccc2Sc2ccccc21 | 0% | 0 | 18µM* | -2% | 12% | 2%[38.3 µM]
C=C(C)CNCCN | -15%[13.5 µM] | / | -5% | / | 10%[10 µM] | -14%
COC(=O)CC1C2(C)CC34OC5(C)O[C@@]6(C7/C(=C(/OC)C(C)C)C(=O)OC(c8ccoc8)[C@@]7(C)C(OC(=O)C(C)C)C(OC)[C@]6(O5)[C@@]13C)C(OC)[C@]4(OC)C2OC(C)=O (some centres undefined) | 3% | / | -9% | / | ? | 10%
O=C(COc1ccccc1O)Nc1ccccc1Cl | ? | -2 | 18µM* | 6% | -11% | 8%[38.3 µM]
Cn1c(SCC(=O)c2ccc3c(c2)OCO3)nnc1C1COc2ccccc2O1 (centres undefined) | ? | 3 | -23% | 32% | 3%[10 µM] | -1%
CCc1c(C)nc(Nc2nc(C)c3ccc(OC)cc3n2)[nH]c1=O | 2.2µM* | 8 | -4% | 5% | 0%[10 µM] | 31%[38.3 µM]
COc1ccc2[nH]c(=O)c(CN(C)C(=O)C3CCCCC3)cc2c1 | ? | -6 | ? | 7% | -20%[0.074 µM] | 28µM*
Cc1cccc(-n2nnnc2SCC(=O)c2cc(C)n(Cc3ccco3)c2C)c1 | 18µM* | -4 | -8% | -24% | -28% | 3%[38.3 µM]
COc1ccc(C(C#N)C2(C)OCCO2)cc1OC (centres undefined) | 11µM* | 3 | -9% | 2.5µM* | 1% | 23%[38.3 µM]
COc1ccc(-c2nc3ccccc3n3c(-c4ccccc4)c4c(=O)n(C)c(=O)n(C)c4c23)cc1OC | / | 11 | / | / | / | /
COc1ccc(C(=O)NC(=S)Nc2cccnc2)cc1OC | ? | / | / | 12%[9.22 µM] | 2%[10 µM] | -6%
CC1=C(C(=O)OC2CCCCCC2)C(c2cccc(Cl)c2)CC(=O)N1 (centres undefined) | / | 12 | / | / | / | /
COc1ccc(N(C)C(=O)Cn2cc(S(=O)(=O)N3CCN(c4ccccc4F)CC3)c3ccccc3c2=O)c(OC)c1 | / | 10 | / | / | / | /
Cc1ccc(S(=O)(=O)Nc2cccc3ncccc23)s1 | 13µM* | 8 | 28µM* | ? | 3% | 28%[38.3 µM]
NS(=O)(=O)c1ccc(NC(=S)NCc2ccco2)cc1 | 6.3µM* | / | / | -12%[9.22 µM] | -2%[10 µM] | 6%
COC(=O)c1c(NC(=O)CSc2nnnn2-c2ccccc2)sc2c1CCC(C)C2 (centres undefined) | -5% | 0 | -20% | -33% | 15%[10 µM] | -2%[38.3 µM]
Cc1ccc(-n2c(SCC(=O)NCc3ccco3)nc3nc4c(cc3c2=O)COC(C)(C)C4)cc1 | 0.79µM* | 10 | / | -30% | 5% | /
SMILES | ALDH1A1 block | IMPase cell inh | HPGD inh | HTT aggregate | HTT ATP protect | IMPase Li cell
CCOC(=O)C1C(=O)CC(C)(O)C(C(=O)OCC)C1c1ccc(OC)cc1 (centres undefined) | 6% | -6 | -7% | 13% | -7% | -22%[38.3 µM]
C=CCN(Cc1nc(-c2ccc(OC)c(OC)c2)oc1C)C1CCS(=O)(=O)C1 (centres undefined) | ? | / | / | 8%[9.22 µM] | 23%[10 µM] | 6%
COCCNC(=O)C1(CC(C)C)C=CCN1C(=O)OC (centres undefined) | 3% | / | -6% | / | ? | -7%
COC(=O)C1=C(C)NC(=O)NC1c1ccc(-c2ccc(F)cc2)o1 (centres undefined) | -8% | / | / | 5% | 14% | -3%
Cc1cccc(Nc2ncc(NC(=O)c3cccc(F)c3)c(Nc3cccc(C)c3)n2)c1 | / | -3 | / | / | / | /
COc1ccc(NC(=O)c2cc3c(s2)CCC(C)C3)cc1S(=O)(=O)N1CCOCC1 (centres undefined) | 16µM* | / | -12% | ? | 21%[10 µM] | 15%
CC1Cc2ccccc2N1C(=O)CSc1nnc2sc3ccccc3n12 (centres undefined) | 14µM* | -4 | -4% | 7% | -19% | 10%[38.3 µM]
COc1ccc(NCC(=O)N/N=C/c2c(C)nn(Cc3ccccc3)c2Cl)cc1 | 16µM* | / | ? | -29% | -3%[10 µM] | 7%
CCCCn1c(SCC(=O)NCc2ccco2)nc2ccccc2c1=O | -6% | 0 | -11% | -6%[9.22 µM] | 3% | 37%[38.3 µM]
O=Cc1ccc(Oc2cc(-c3ccccc3)nc(-c3ccccc3)n2)cc1 | 22µM* | -5 | -7% | 6% | 16%[1.9 µM] | -10%
O=[N+]([O-])c1cccc(/C=N\N=C2c3ccccc3-c3ccccc32)c1O | -7% | 1 | 28µM* | -7% | 0%[10 µM] | 9%
Cc1ccc(N2C(=O)[C@@H]3[C@H](C2=O)C2c4ccccc4C=CN2[C@@H]3C(=O)c2ccco2)cc1 (some centres undefined) | 4.5µM* | -25 | 32µM* | 14% | -10% | -11%[38.3 µM]
Cc1ccccc1NS(=O)(=O)c1cc(C(=O)NCc2ccco2)ccc1C | 4% | -11 | 2% | -1% | -30% | 20%[38.3 µM]
COc1ccc(CCNC(=O)c2cc(-c3ccccc3O)n[nH]2)cc1OC | 7% | -3 | 28µM* | 3% | -16% | 25%[38.3 µM]
COc1cccc(OC)c1C(=O)Nc1nnc(-c2cccs2)s1 | 7.9µM* | / | / | 9%[9.22 µM] | 10%[10 µM] | -10%
COc1ccc(C(=O)CSc2nnc(-c3ccccn3)n2Cc2ccco2)cc1 | 22µM* | 12 | / | 32% | -12%[0.074 µM] | /
CC1=C([N+](=O)[O-])C(c2ccccc2)C2=C(N1)c1ccccc1C2=O (centres undefined) | ? | 3 | 22µM* | -19% | -68% | 3%[38.3 µM]
Cc1c(C(=O)N2CCN(Cc3ccccc3)CC2)sc2ncnc(N3CCOCC3)c12 | 25µM* | -4 | -20% | -5% | 6%[10 µM] | 9%
COc1cccc(N2C(=O)CC(N3CCN(CCN=CC4=C(O)CC(C)(C)CC4=O)CC3)C2=O)c1 (centres undefined) | ? | / | / | -7%[9.22 µM] | 4%[10 µM] | 6%
COc1ccc(S(=O)(=O)N2CCN(c3ccc(C)cc3C)CC2)cc1OC | -8% | 4 | -21% | 35µM* | 17% | 47%[38.3 µM]
COc1cccc(OC)c1C(=O)NC(=S)Nc1ccc2oc(=O)ccc2c1 | ? | 7 | -8% | 1% | 1%[1.9 µM] | -21%
